# Assay results published in PubChem BioAssay AID1454 (National Center for Advancing Translational Sciences (NCATS), 2008).
# About 550 (0.42%) of roughly 130,000 compounds were called active. Inconclusive results (about 4%) are left out. Calls come from the whole dose curve; as a rule, active = well fitted inhibition curve with a large enough effect; inconclusive = small, poorly fitted or top-dose-only effect, or effect the other way; inactive = flat fitted curve, though single readings scatter. What follows is part of a selection rich in actives, with near analogues and random picks from the rest. Where a call stands in place of a potency, no number is given.
# Assay: qHTS Assay for Inhibitors of the ERK Signaling Pathway using a Homogeneous Screening Assay; Stimulation with EGF; note: nearly all actives have a fitted effect of over 55% in size
# Settings: HEK293-V1b, EGF-stimulated phospho-ERK AlphaScreen; series mostly up to 11.5 µM
# Excerpt: NIH Chemical Genomics Center [NCGC]
# NIH Molecular Libraries Screening Centers Network [MLSCN]
# Assay Submitter (PI): Dr. Wei Zheng, NCGC/NIH
# The Ras/extracellular-signal-regulated kinase (ERK) mitogen activated protein (MAP) kinase signaling pathway (ERK1/2 cascade) plays a key role in transmitting signals from the cell surface to the nucleus (Nishida and Gotoh 1993; Chang and Karin, 2001). The cascade is initiated by the small G-protein Ras, which recruits Raf from the cytosol, where activation occurs. Alternatively, this pathway can be activated by elevating intracellular cAMP, or by activation of a receptor tyrosine kinase as epidermal growth factor receptor.
# Activation of the ERK pathway is essential in increased cell division and cell survival. Sustained and constitutive activation of the ERK pathway, however, has been linked to uncontrolled cell proliferation, increased cell survival, and tumor progression. Thus, the ERK has been as an attractive target for cancer chemotherapy in the past few years (Sebolt-Leopold and Herrera, 2004). Given its physiological and pathological importance, assessment of ERK phosphorylation has been broadly performed in both basic research and drug discovery. Most assays for the measurement of ERK phosphorylation use the antibody-based detection methods, such as western blot and ELISA. These assays require multiple reagent additions with cell wash steps and are not suitable for high throughout screening.
# The current cell-based ERK phosphorylation assay was performed using AlphaScreen platform. AlphaScreen is a two bead-based proximity-dependent chemical energy transfer luminescent assay platform. The assay reagents (ERK SureFire(TM) kit) were supplied from TGR BioSciences (Australia). In the presence of specific antibodies, phosphorylated ERK will bring "donor" and "acceptor" beads to a proximity range (<200 nm), and subsequently lead a chemical luminescent reaction upon exciting donor beads with 680 nm laser. To exclude the assay-related false positives, we used a biotinylated rabbit IgG to perform counter-screen. The biotinylated antibody mimics the phosphorylated ERK1/2 for bringing streptavidin coated beads and protein-A coated beads to a proximity range for the AlphaScreen detection.
# NCGC Assay Protocol Summary:
# HEK293 cells stably expressing type-1 vasopressin receptor (V1b) were maintained in DMEM medium (Invitrogen, Carlsbad, CA) at 37C under a humidified atmosphere containing 5% CO2 and 95% air. The medium contained 10% FBS, 2 mM L-glutamine, non-essential amino acid, pyruvate and 50 U/ml penicillin and 50 ug/ml streptomycin (Invitrogen). The aliquots of frozen cells were stored at -135C and used for the compound screening. All compounds were screened as titrations from 0.6 nM to 46 uM final concentration. Epidermal growth factor (EGF) was used to stimulate the ERK phosphorylation pathway. The ERK phosphorylation in cells was determined using an AlphaScreen assay kit provided by […]. Data were normalized to the controls for basal activity (DMSO only) and 100% activation (25 nM EGF). AC50 values were determined from concentration-response data modeled with the standard Hill equation.
# (1) Seed 4 ul/well of resuspended frozen HEK293 cells containing 2000 cells in white 1536-well plates for overnight with 1% FBS at 37C under a humidified atmosphere containing 5% CO2 and 95% air.
# (2) Add 23 nL compounds in DMSO solution. The final titration was 0.6 nM to 46 uM.
# (3) Incubate at 37C for 30 min.
# (4) Dispense 0.5uL EGF (25 nM in final)
# (5) Incubate at 37C for 5 min.
# (6) Dispense 0.5uL of 1:2 diluted 5x lysis buffer.
# (7) Incubate at 37C for 10 min.
# (8) Dispense 1.5uL of mixture of activation buffer and reaction buffer with AlphaScreen beads (streptavidin donor beads and protein-A acceptor beads, 10 ng/well for each).
# (9) Incubate at room temperature for 5 hr.
# (10) Detect the assay plate in an EnVision plate reader (PerkinElmer) using the AlphaScreen detection mode.
# […]
# Potency is the fitted concentration of half-maximal effect.
row,Compound,Potency
1,COc1ccc(/C=C/C(=O)Nc2ccc(C)cc2)cc1S(=O)(=O)N1CCOCC1,inactive
2,Cc1cccc(N2CCN(Cc3nc(C4CC4)no3)CC2)n1,inactive
3,COCCCNC(=S)N(Cc1ccccc1)Cc1ccc(F)cc1,inactive
4,COC(OC)c1ccnc(SCc2ccccc2Cl)n1,inactive
5,O=C(CN1CCN(Cc2ccc(F)cc2Cl)C1=O)NCc1cccs1,inactive
6,CN(C)CCCn1c(SCCN2C(=O)c3ccccc3C2=O)nc2ccccc2c1=O,inactive
7,CCNc1nc(-c2cc3ccccc3o2)cs1,inactive
8,CC(=O)Nc1ccc(S(=O)(=O)Nc2nc(-c3ccc(C(C)(C)C)cc3)cs2)cc1,inactive
9,CC(C)=NN1C(=O)c2ccccc2NC1(C)C,inactive
10,CCOC(=O)c1ccccc1NS(=O)(=O)c1ccc(OC)cc1,inactive
11,Cc1nc(S(=O)(=O)c2ccc(Br)cc2)nc2c1CCC2,inactive
12,COc1ccc(Cl)cc1C(=O)NNC(=O)c1nc2nc(C)cc(C)n2n1,inactive
13,C/C(=N/NC(=O)c1ccn(C)n1)c1ccncc1,inactive
14,O=C(/C=C/c1ccc2c(c1)OCO2)NCc1cn2cc(Cl)ccc2n1,inactive
15,CS(=O)(=O)N(CC(=O)N1CCCC1)Cc1ccccc1,inactive
16,CCOc1ccccc1N1CN(Cc2ccccc2)CNC1=S,inactive
17,NS(=O)(=O)c1ccc(NC(=O)COC(=O)c2ccco2)cc1,inactive
18,O=C(COC(=O)c1ccc(Cl)nc1)NCc1cccs1,inactive
19,CC(C)(C)NC(=O)NCc1ccco1,inactive
20,COc1ccc(N2CCC(CNC(=S)Nc3c(C)cccc3C)C2)cc1 (stereo unspecified),12.6 µM (active)
21,CCCn1nc(Oc2nc(NC(C)C)nc(N(C)C)n2)ccc1=O,inactive
22,CCOC(=O)c1c(C)[nH]c2c1-c1ccccc1C(=O)C2=O,inactive
23,CC(C)n1cnc2c(Nc3cccc(Cl)c3)nc(N(CCO)CCCO)nc21,inactive
24,O=C(NC(=S)NC1CCSC1=O)c1ccccc1F (stereo unspecified),20 µM (active)

row,Compound,Potency
1,OCC1(Cc2ccccc2C(F)(F)F)CCN(Cc2ccncc2)CC1,inactive
2,Brc1ccc(Nc2c3c(nc4ncnn24)CCC3)cc1,25.1 µM (active)
3,COc1ccc(/C=C/c2nnc(NC(=O)C(C)C)s2)cc1,inactive
4,Cc1c(C(=O)O)nnn1-c1nonc1N,inactive
5,Fc1ccc(-c2csc(-c3ccc(C4SCCS4)cc3)n2)cc1F,inactive
6,COCCN(CCOC)C(=S)Nc1ccccc1Cl,inactive
7,COC(=O)c1ccccc1NC(=S)NC(=O)c1ccccc1F,inactive
8,CCn1c(SCc2cc(=O)n3ccsc3n2)nc2ccccc21,inactive
9,CCOC(=O)C1=C(c2ccc(OC)cc2)C(=O)c2ccccc2C1=O,31.6 µM (active)
10,O=C(CSc1nncs1)NC1CCCc2ccccc21 (stereo unspecified),inactive
11,Oc1ccc(-c2nnc(Nc3ccccc3)c3ccccc23)cc1,inactive
12,CC(=O)c1cccc(NC(=O)[C@@H](NC(N)=O)C(C)C)c1,inactive
13,O=C(Nc1ccc2oc(-c3ccccc3F)nc2c1)c1ccco1,inactive
14,CCOC(=O)c1c(C)oc(C)c(C(=O)OCC)c1=O,inactive
15,O=C(CCCNS(=O)(=O)c1cccc2nsnc12)NCCN1CCN(c2ccccc2F)CC1,inactive
16,CC(=O)Nc1cccc(-c2nc3ccccc3s2)c1C,inactive
17,COc1ccc2nc(Nc3nc(-c4cc5ccccc5oc4=O)cs3)sc2c1,inactive
18,Cc1ccc(S(=O)(=O)N2CCN(C(=O)c3cccs3)CC2)cc1,inactive
19,O=C(NN1C(=O)C2C(C1=O)C1C=CC2C12CC2)c1ccccc1Cl (stereo unspecified),inactive
20,Oc1oc(-c2ccccc2Br)nc1/C=N/c1ccccn1,inactive
21,Cn1nc(C(F)(F)F)cc1-c1ccc(/C=C(\C#N)C(=O)c2cccc(C(F)(F)F)c2)s1,inactive
22,CC(C)NC(=O)NC(=O)CSc1nnc(-c2ccccc2F)n1N,inactive
23,Cc1ccc(/C=N/NC(=S)Nc2cccc(S(=O)(=O)N(C)C)c2)o1,inactive
24,Cc1ccc(S(=O)(=O)N2CCN(C(=O)COC(=O)c3c(C)noc3C)CC2)c(C)c1,inactive

row,Compound,Potency
1,N#C/C(=C/c1ccc(-c2ccccc2[N+](=O)[O-])o1)C(=O)NCCN1CCCCC1,inactive
2,Cc1nn(CCOc2ccc(Br)cc2)c(C)c1[N+](=O)[O-],inactive
3,COC(=O)C1=C(N)Oc2cc(C)[nH]c(=O)c2C1c1ccc(Cl)cc1 (stereo unspecified),inactive
4,CN(C)c1cc2c(Nc3ccc4c(cnn4Cc4ccccc4)c3)ncnc2cn1,2.82 µM (active)
5,COC(=O)c1cc(S(=O)(=O)N2CCC(C(N)=O)CC2)oc1C,inactive
6,O=C(NNC(=O)c1ccc(Cl)cc1Cl)c1cccs1,inactive
7,O=C(NNC(=O)c1cnccc1C(F)(F)F)c1ccc(Cl)cc1,inactive
8,CCOC(=O)CN(C(=O)COc1nc(-c2ccccc2)cc(C)c1C#N)c1ccc(F)cc1,inactive
9,CCOc1ccc(-c2nc(N)ncc2-c2ccccc2OC)c(O)c1,inactive
10,Cn1nnc(NC(=S)NC(=O)c2ccccc2)n1,inactive
11,CCC(=O)OCCNc1nc(-c2ccccc2)nc2ccccc12,inactive
12,CN(C)S(=O)(=O)c1ccc(Cl)c(NC(=O)COC(=O)CC(NC(N)=O)c2ccc(Cl)cc2)c1 (stereo unspecified),inactive
13,O=C(CN1CCCCC1)Nc1ccccc1Cl,inactive
14,N#C/C(=C/c1ccc(N2CCOCC2)o1)C(=O)N1CCOCC1,inactive
15,CCN(CC)CCCSc1nc2ccccc2s1,inactive
16,CCNC(=O)CC1C(=O)N(c2ccc(F)cc2)C(=O)N1Cc1cccs1 (stereo unspecified),inactive
17,Oc1ccc2ccccc2c1N=Nc1nccs1,12.6 µM (active)
18,COc1cc(OC)cc(-c2nnc(SCC(=O)Nc3ccc(C(=O)O)cc3)s2)c1,inactive
19,CC1(C)CC(N(Cc2ccccc2)C(=O)Cc2ccccc2)CCO1 (stereo unspecified),inactive
20,Cc1nn(-c2ccccc2)c(C)c1/C=C/C(=O)OC(C)C(N)=O (stereo unspecified),inactive
21,CC(=O)Nc1ccc(-c2csc(NC(=O)Nc3ccccc3)n2)cc1,25.1 µM (active)
22,O=C1CC2(CC(c3ccc(Cl)cc3)=NO2)C(=O)N1c1ccccc1 (stereo unspecified),inactive
23,Cc1[nH]n(C)c(=O)c1N=Nc1ccc(S(C)(=O)=O)cc1,inactive
